Compound activity as filed in PubChem BioAssay.
HT1080NT lethal: kills 2HG-producing HT-1080-NT fibrosarcoma cells; HT-1080-NT fibrosarcoma viability, CellTiter-Glo ATP luminescence, 48 h; Potency, µM (titrated, usually from 46.1 µM), for inactives: at the top dose activity, negative = less viability, most hits filed as cytotoxic; hit rate 1.6% among 360,000; AID 686970;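 also: NT is the 2HG producing partner of a matched IDH1 knockdown line; potency is read from the fitted curve at half-maximal effect; 0% = DMSO-treated cells and -100% = media-only wells without cells; nearly all actives have a fitted effect of over 55% in size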
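A 48-hour cytotoxicity screen used HT-1080-NT cells plated 2 hours before compound delivery. ATP-based CellTiter-Glo luminescence measured viability, normalized to DMSO and no-cell controls.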
TDP1 cell CPT: growth inhibition of DT40 Tdp1-/-;hTDP1 cells with camptothecin (screen for TDP1 inhibitors). chicken DT40 Tdp1-/-;hTDP1 cells + 20 nM CPT, ATP luminescence, 48 h. Potency, µM (doses to about 46.2 µM), for inactives: at the top dose activity change, negative = growth inhibition, usual class: inhibitors. hit rate 12% among 420,000. AID 686979; also: potency is read from the fitted curve at half-maximal effect; nearly all actives have a fitted effect of over 55% in size
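Cell growth measured by CellTiter-Glo luminescence after a minimum 48 h, 37 C compound exposure with 20 nM CPT in Tdp1-knockout DT40 cells stably expressing hTDP1, seeded 400/well; qHTS titration format.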
DT40 TDP1 no CPT: qHTS for Inhibitors of human tyrosyl-DNA phosphodiesterase 1 (TDP1): qHTS in cells in absence of CPT; hit rate 15% among 420,000; DT40 Tdp1-/- hTDP1 cells, no CPT, ATP luminescence, 48 h; Potency, µM (series often up to 46.2 µM), for the others: at the top dose activity change, negative = growth inhibition, usual class: inhibitors; also: potency is read from the fitted curve at half-maximal effect; nearly all actives have a fitted effect of over 55% in size
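Cells were dispensed at 400 per well, compounds added by pin tool, plates incubated ≥48 hr at 37 °C, then CellTiter-Glo added for 30 min at room temperature before luminescence reading. Line: DT40 Tdp1-/- complemented with hTDP1; camptothecin omitted.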
HT1080 IDH1KD tx: kills HT-1080 cells with IDH1 knockdown; HT-1080 IDH1 knockdown viability, ATP luminescence, 48 h; Potency, µM (series often up to 46.1 µM), for inactives: at the top dose activity, negative = toxicity, usual class: cytotoxic; hit rate 2% among 360,000;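 also: potency is read from the fitted curve at half-maximal effect; 0% = DMSO wells and -100% = cell-free medium wells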
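IDH1KD HT-1080 cells, 750/well, RPMI + 5% FBS; compound pinned after 2 h settling; 48 h, 37 °C; CellTiter-Glo luminescence; % activity normalised to DMSO and no-cell wells; curves fitted, classed by r2 and efficacy.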
ELG1 DNA repair: inhibitors of ELG1-dependent DNA repair in HEK293T cells. HEK293T ELG1-luciferase reporter, luminescence, 16 h; DNA damage induced by 5-fluorouridine. Potency, µM (top dose mostly 46.1 µM), inactives show top-dose activity change, negative = inhibition, hits mostly inhibitors. hit rate 2.3% among 330,000. AID 504467; also: potency is read from the fitted curve at half-maximal effect; nearly all actives have a fitted effect of over 55% in size
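5-Fluorouridine DNA damage + compound/DMSO, 2,000 cells/well, 16 h, 37 °C/5% CO2. ONE-Glo, 30 min RT, luminescence. Readout = decrease in reporter signal.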
IL-1B inflam inh: inhibitors of inflammasome signaling (IL-1 beta secretion); THP-1 LPS/ATP IL-1B secretion, AlphaLISA, 16 h; stronger effect = lower value; activity change, % at 57.5 µM; hit rate 4.7% among 360,000; AID 743279; in the data active = activity change below about -50%; inconclusive = mostly about -30% to -49%
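Secreted IL-1B measured by AlphaLISA bead assay after 16 h compound exposure of THP-1 cells; compounds (final up to 57.5 uM) added 1 h before LPS (250 ng/mL) and ATP (1.25 mM) stimulation; lower signal means less secretion.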
Starred values were filed as active, the others as inactive; ? = inconclusive; nt = not tested or not shown; ! = not active in a repeat. Shown are actives, neighbours in structure and some others; about 19% of the full set was active somewhere. Unless noted, calls follow the shape of the dose curve; as a rule, active = well fitted curve in the direction sought with a large enough effect; inconclusive = small, poorly fitted or top-dose-only effect, or another doubt; inactive = no such curve, though single readings can be large; an effect the other way counts as inactive or inconclusive. Unless noted, % is scaled to controls: 0 for no effect and ±100 for the full control effect.

SMILES	HT1080NT lethal	TDP1 cell CPT	DT40 TDP1 no CPT	HT1080 IDH1KD tx	ELG1 DNA repair	IL-1B inflam inh
CCCNC(=O)C1(C)CCN(Cc2ccc(OCc3ccccc3)cc2)C1 (stereo not drawn)	-28%	23µM*	18µM*	-6%	nt	-21
Cc1ccc(-c2onc(C)c2C)cc1S(=O)(=O)N1CC(C)Oc2ccccc21 (stereo not drawn)	-26%	?	?	?	?	25
O=C(Nc1cccc(-c2cn3ccccc3n2)c1)c1cc2ccccc2oc1=O	8%	2.1µM*	3.7µM*	5%	?	-80*
COc1ccccc1-c1nnc(SCC(=O)N2CCCC2)o1	4%	9%	-3%	-9%	?	21
Cc1cc(Br)c2c(c1)[C@](O)(c1cn(C)c3ccccc13)C(=O)N2C	?	16µM*	23µM*	?	nt	-9
Cc1ccc(S(=O)(=O)NC(=O)N2CCCC2)cc1	9%	-13%	12%	9%	nt	0
CC(=O)c1ccc(S(=O)(=O)N2CCC(C(=O)Nc3ncc(C)s3)CC2)cc1	11%	-8%	-5%	6%	?	36
CC(=O)n1c2ccccc2c2nc3ccccc3nc21	13%	-5%	7%	10%	?	44
CCN(C(=O)Cn1c(C(=O)OC)cc2sccc21)c1cccc(C)c1	nt	23µM*	?	nt	nt	nt
Cc1cc(C)cc(NC(=O)CSc2ccc(-c3cccs3)nn2)c1	-19%	?	21µM*!	-28%	?	-72*
O=C(COc1cccnc1[N+](=O)[O-])Nc1c(Cl)cccc1Cl	-3%	-7%	-8%	7%	9%	14
O=C(c1ccc2c(=O)n3c(nc2c1)CCCCC3)N1CCN(c2cccc(Cl)c2)CC1	3%	18µM*	23µM*	0%	?	-4
CCOc1ccc(C(C(=O)NC2CCCC2)N(Cc2ccccc2)C(=O)c2nsc(Cl)c2Cl)cc1 (stereo not drawn)	?	21µM*	18µM*	-27%	?	?
O=C(C[n+]1ccccc1)N/N=C/c1cc(Br)cc(Br)c1O	?	8%	5%	?	21µM*	85
CN1CC(=O)N2[C@H](c3ccc4c(c3)OCO4)c3[nH]c4ccccc4c3C[C@@H]2C1=O	12%	-17%	1%	6%	nt	-6
Cc1ccc([C@@H]2C[C@H]3[C@@H](CN2S(=O)(=O)c2ccc(Cl)cc2)C(=O)C[C@@H](c2ccccc2)N3S(=O)(=O)c2ccc(C)cc2)cc1	3%	0%	-29%	-8%	nt	10
Cc1cccc([C@@H]2C[C@H]3CN(Cc4cccc(Cl)c4)C(=O)[C@]34CCCN24)n1	2%	?	?	-3%	4%	-14
O=C1CC(SC(=Nc2ccccc2)Nc2ccccc2)C(=O)N1c1cccc(Cl)c1 (stereo not drawn)	?	?	18µM*	23µM*	-17%	-6
COc1ccc(CN(C)Cc2nc3scc(-c4ccccc4)c3c(=O)[nH]2)cc1OC	-1%	13µM*	6.5µM*	7%	16µM*	12
Oc1ccc(/C=C/c2cnccn2)cc1	-20%	?	?	-23%	0%	17
COCCCn1c(SCC(=O)Nc2ccc(F)cc2)nc2c(sc3ccccc32)c1=O	nt	15µM*	5.8µM*	nt	nt	nt
CC(C)c1ccc(NC(=O)c2cc(S(=O)(=O)NC3CCCCC3)ccc2F)cc1	nt	16µM*	18µM*	nt	nt	nt
Cc1ccc(S(=O)(=O)N2CCC(NC(=O)c3ccccc3)CC2)cc1	-11%	21%	-6%	-9%	?	0
CC(Oc1ccc(Cl)cc1Cl)C(=O)Nc1ccc(N2CCN(C)CC2)cc1 (stereo not drawn)	?	?	18µM*	?	-23%	-27
CN1OC[C@@H]2CN(Cc3cc(Cl)cc(Cl)c3)[C@H](c3cccc(Br)c3)C[C@@H]21	-18%	?	21µM*	?	nt	-27
SMILES	HT1080NT lethal	TDP1 cell CPT	DT40 TDP1 no CPT	HT1080 IDH1KD tx	ELG1 DNA repair	IL-1B inflam inh
CC1Cc2ccccc2N1C(=O)CSc1nnc2c(n1)[nH]c1ccccc12 (stereo not drawn)	?	?	21µM*	-29%	0%	26
CNc1ncnc2c1ncn2[C@H]1C[C@H](O)[C@@H](CO)O1	nt	?	7.3µM*	nt	nt	nt
C/C(=N\Nc1cccc([N+](=O)[O-])c1)c1cc2ccccc2o1	15%	-7%	-7%	3%	?	-4
O=C1C=CC(=O)N1c1ccc2c(c1)C(NC(=O)C(F)(F)F)c1ccccc1-2 (stereo not drawn)	0%	1.3µM*	1.8µM*	?	nt	-81*
CCOC(=O)CC1C(=O)NCCN1C(=O)Nc1ccccc1 (stereo not drawn)	6%	3%	-3%	8%	?	19
C=CCNc1nc(NCc2cccc(OC)c2)c2sc(-c3ccccc3)cc2n1	?	5.8µM*	4.1µM*	?	nt	-108*
CCCCN(C)c1c(C)nc2ccc(C(=O)NCc3ccc(OC)cc3)cn12	?	13µM*	13µM*	-18%	nt	?
Cc1cccc(C(=O)N/C(=C\c2ccc(C)o2)C(=O)O)c1	0%	-6%	-15%	-2%	-2%	16
CCN(CC)CCNC(=O)c1[nH]c2ccc(OCc3ccccc3)cc2c1C	?	?	?	?	7%	-95*
Cn1ccnc1CC(O)(c1ccccc1)c1ccccc1	-1%	-20%	-19%	-10%	-2%	-3
N#CC(C(=O)NCCc1ccccc1)c1nc2ccccc2nc1N1CCOCC1 (stereo not drawn)	19%	16µM*	?	11%	?	-8
CCOC(=O)[C@@H]1[C@H]2COc3cc(OC)ccc3[C@@H]2N2C(=O)N(c3ccc(Br)cc3)C(=O)[C@@]12C	19%	?	?	0%	11%	-1
CCc1nc2ccc(C(=O)Nc3cccc(OCC(=O)N(C)C)c3)cn2c1N(CCN(C)C)CC1CC1	8%	0%	0%	9%	nt	-16
Nc1nc(Cl)nc2c1ncn2C1OCC(O)C(O)C1O (stereo not drawn)	11%	-19%	-15%	8%	nt	0
COc1cc(C(=O)N2CCN(c3ccccc3)CC2)c2ccccc2n1	?	0.92µM*	0.73µM*	0.52µM*	nt	78
COc1cccc(/C=N/NC(=S)NCCc2ccccc2)c1OC	11%	?	-1%	2%	-10%	13
O=C1/C(=C/c2cccnc2)SC(=S)N1c1ccc(O)cc1	?	-24%	?	0%	15%	-99*
O=Cc1ccc(CS)cc1	nt	-5%	-21%	nt	nt	nt
